Inconclusive results are not listed. Active and inactive are the calls of the source. Unless noted, calls follow the shape of the dose curve; as a rule, active = well fitted curve in either direction with a large enough effect (not every such curve was filed as active); inconclusive = small, poorly fitted or top-dose-only effect, or another doubt; inactive = flat fitted curve, though single readings scatter.
What was measured:
[1] = biological target: Lysosomal acid glucosylceramidase (Homo sapiens) (UniProt P04062); assay: Glucocerebrosidase-p2 (AID 348; in the data active = potency below about 10 µM; also: potency is read from the fitted curve at half-maximal effect); details: purified GBA, blue fluorogenic substrate, 40 min
Lysosomal acid glucosylceramidase (Homo sapiens), sequence (P04062 whole entry, looked up): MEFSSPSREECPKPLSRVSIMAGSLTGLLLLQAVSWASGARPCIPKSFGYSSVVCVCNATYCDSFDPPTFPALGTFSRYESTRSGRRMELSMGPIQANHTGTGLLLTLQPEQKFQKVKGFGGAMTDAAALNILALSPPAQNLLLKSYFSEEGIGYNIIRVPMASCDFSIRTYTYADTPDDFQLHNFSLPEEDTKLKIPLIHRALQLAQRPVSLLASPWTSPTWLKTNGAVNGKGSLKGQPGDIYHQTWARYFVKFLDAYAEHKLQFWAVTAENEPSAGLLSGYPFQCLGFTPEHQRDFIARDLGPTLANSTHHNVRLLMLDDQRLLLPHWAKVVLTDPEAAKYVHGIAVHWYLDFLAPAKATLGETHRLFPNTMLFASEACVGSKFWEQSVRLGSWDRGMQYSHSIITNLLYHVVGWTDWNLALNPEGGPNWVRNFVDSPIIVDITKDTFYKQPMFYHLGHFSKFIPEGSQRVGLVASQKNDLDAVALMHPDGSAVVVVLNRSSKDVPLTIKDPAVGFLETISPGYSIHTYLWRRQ
Summary of the method: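 Compounds titrated from 0.6 nM upwards against 0.2 nM enzyme in pH 5.9 citric acid/KH2PO4, taurocholate, tween-20; blue fluorogenic substrate 80 uM, 40 min room temperature, stopped and read Ex 365/Em 440 for AC50.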

[2] = AP1 Signaling Pathway (AID 357); details: ME-180 AP-1-bla reporter, EGF-induced, beta-lactamase ratio, 5 h; at 7.69 µM (top of the series) unless noted; also: % is scaled to controls: 0 for no effect and ±100 for the full control effect
Summary of the method: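 AP-1-bla ME-180 cells with beta-lactamase reporter under AP-1 response element, stimulated with EC50 EGF; compounds titrated, 5 hours at 37 degrees Celsius. CCF4 read at 460/530 nm ratio; positive and negative modulators judged by AC50.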

[3] = NFAT Signaling Pathway (AID 444); details: Jurkat NFAT-bla M1, carbachol, beta-lactamase ratio, 5 h; at 7.69 µM (top of the series) unless noted;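 also: carbachol stimulus at about its EC50 of 1 µM final; % is scaled to controls: 0 for no effect and ±100 for the full control effect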
Summary of the method: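 Read-out: CCF4 FRET ratio (460 nm/530 nm) after 1 h RT dye loading, used for %activity and AC50 from titration series. Cells: Jurkat NFAT-β-lactamase/M1 line, treated with compound plus 1 uM carbachol for 5 h, 37 °C.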

[4] = Stat Signaling Pathway (AID 446); details: ME-180 (cervical carcinoma) SIE beta-lactamase reporter, IL-6 stimulated, 5 h; at 7.69 µM (top of the series) unless noted;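 also: ME-180 cervical cancer cells given 40 pM IL-6 alongside compound; SIE-controlled beta-lactamase reporter measured as 460/530 nm FRET emission ratio; % is scaled to controls: 0 for no effect and ±100 for the full control effect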
Summary of the method: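 IL-6/STAT signaling read in ME-180 cells via an SIE beta-lactamase reporter. Stimulus was 40 pM IL-6 (its AC50) for 5 hrs, so both activation and inhibition register.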

[5] = biological target: Glucocorticoid receptor (Homo sapiens) (UniProt P04150); assay: GR-GFP Redistribution (AID 450;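 active = compounds whose dose series gives a full or clear partial fitted curve of increased nuclear translocation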; also: potency is read from the fitted curve at half-maximal effect); details: U2OS GR-GFP nuclear translocation, laser cytometry, 2 h
Glucocorticoid receptor (Homo sapiens), sequence (P04150 whole entry, looked up, the tested form may be a part): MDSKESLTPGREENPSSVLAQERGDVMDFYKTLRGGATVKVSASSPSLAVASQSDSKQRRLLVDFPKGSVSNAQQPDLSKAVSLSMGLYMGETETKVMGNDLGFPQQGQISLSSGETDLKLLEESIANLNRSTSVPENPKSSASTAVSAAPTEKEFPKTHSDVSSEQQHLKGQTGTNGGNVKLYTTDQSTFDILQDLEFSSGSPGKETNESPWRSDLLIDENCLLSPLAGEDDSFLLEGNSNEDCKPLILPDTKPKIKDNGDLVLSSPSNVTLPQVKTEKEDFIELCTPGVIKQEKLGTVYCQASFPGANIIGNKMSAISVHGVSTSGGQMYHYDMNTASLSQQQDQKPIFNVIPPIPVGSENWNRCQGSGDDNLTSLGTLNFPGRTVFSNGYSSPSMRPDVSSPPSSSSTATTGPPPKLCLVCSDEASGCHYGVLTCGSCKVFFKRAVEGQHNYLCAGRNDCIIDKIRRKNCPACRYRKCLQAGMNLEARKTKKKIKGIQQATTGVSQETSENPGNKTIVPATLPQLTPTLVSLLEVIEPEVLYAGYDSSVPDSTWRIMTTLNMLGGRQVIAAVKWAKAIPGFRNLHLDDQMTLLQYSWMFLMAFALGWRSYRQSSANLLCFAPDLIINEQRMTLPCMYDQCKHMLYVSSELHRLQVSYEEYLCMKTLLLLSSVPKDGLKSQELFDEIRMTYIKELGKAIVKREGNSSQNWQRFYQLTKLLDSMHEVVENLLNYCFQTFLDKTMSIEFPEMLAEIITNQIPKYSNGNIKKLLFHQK

[6] = biological target: Glucocorticoid receptor (Homo sapiens) (UniProt P04150); assay: GR-EFC Redistribution (AID 451; calls by dose curve; also: potency is read from the fitted curve at half-maximal effect); details: CHO-K1 GR-EFC translocation, beta-gal luminescence, 2 h
Summary of the method: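 Translocation of GR-ED fusion to nuclear EA restores b-gal, read by luminescence after 1 h room-temperature detection. Engineered CHO-K1 biosensor cells, 1,000/well, exposed 2 h at 37 C to titrations up to 46 uM final.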

[7] = biological target: Mitogen-activated protein kinase 10 (Mus musculus) (UniProt Q61831); assay: JNK3 AlphaScreen Assay (AID 530); details: JNK3 lysate, c-Jun phosphorylation; series mostly up to 11.4 µM;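 also: kinase came from lysate of stimulated human HepG2 cells; signal reports phosphorylation of biotinylated GST-cJun 1-79 at Ser73 with 10 µM ATP; % is scaled to controls: 0 for no effect and ±100 for the full control effect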
Summary of the method: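 Room-temperature AlphaScreen kinase assay; pre-activated HepG2 lysate as JNK3 source, biotin-GST-cJun(1-79) substrate, 10 uM ATP, compound 15 min preincubation.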

[8] = biological target: 3',5'-cyclic-AMP phosphodiesterase 4B (Homo sapiens) (UniProt Q07343); assay: qHTS Assay for Inhibitors of PDE-IV (AID 607; active = well fitted activation curve with a large enough effect in the main read-out, with a control signal flat, not every such curve was filed as active; also: % of control where 0% means no effect); details: HEK293 ACTOne CNG channel cells, membrane potential fluorescence; series mostly up to 22.9 µM
3',5'-cyclic-AMP phosphodiesterase 4B (Homo sapiens), sequence (Q07343 whole entry, looked up): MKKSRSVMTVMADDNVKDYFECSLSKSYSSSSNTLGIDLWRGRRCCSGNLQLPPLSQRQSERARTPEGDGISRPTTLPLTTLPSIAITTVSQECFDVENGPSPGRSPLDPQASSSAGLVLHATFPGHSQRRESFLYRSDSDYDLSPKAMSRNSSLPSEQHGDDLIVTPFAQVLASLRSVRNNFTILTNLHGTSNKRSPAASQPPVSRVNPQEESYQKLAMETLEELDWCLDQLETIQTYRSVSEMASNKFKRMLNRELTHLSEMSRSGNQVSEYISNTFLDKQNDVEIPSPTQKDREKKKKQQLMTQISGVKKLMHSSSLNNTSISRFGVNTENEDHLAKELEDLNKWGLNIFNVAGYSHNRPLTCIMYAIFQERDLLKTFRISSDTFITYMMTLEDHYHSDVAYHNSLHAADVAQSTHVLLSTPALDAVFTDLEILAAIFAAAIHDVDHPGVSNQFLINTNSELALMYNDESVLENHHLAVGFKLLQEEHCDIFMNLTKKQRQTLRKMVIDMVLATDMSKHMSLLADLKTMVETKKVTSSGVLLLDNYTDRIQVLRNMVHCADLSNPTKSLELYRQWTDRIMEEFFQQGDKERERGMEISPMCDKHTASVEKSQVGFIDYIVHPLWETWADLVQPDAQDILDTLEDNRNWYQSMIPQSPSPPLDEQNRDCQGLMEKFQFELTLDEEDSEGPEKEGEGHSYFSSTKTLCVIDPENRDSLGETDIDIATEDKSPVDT
Summary of the method: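 Live HEK293 cells with a modified cyclic nucleotide-gated (CNG) channel report intracellular cAMP via membrane-potential dye fluorescence (ex 535/em 590 nm). Endogenous PDE-IV was targeted. Compounds were tested at up to 22.9 uM final; RO 20-1724 100 uM served as control.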

CC(C)Oc1cc(O)c2c(c1)OCC=C2CCC(=O)O
inactive: Potency [1] > 11.4 µM | activity change, negative = inhibition [2] 0.742% | activity change, negative = inhibition [3] -2.86% | activity, negative = inhibition [4] 0.331% | Potency [5] > 46 µM | Potency [6] > 9.22 µM | Potency [7] | Potency [8]

O=C(O)C(Cc1ccccc1)Cc1ccccc1
inactive: Potency [1] > 11.4 µM | activity change, negative = inhibition [2] 8.41% | activity change, negative = inhibition [3] 1.48% | activity, negative = inhibition [4] -8.39% | Potency [5] > 46 µM | Potency [6] > 9.22 µM | Potency [7] | Potency [8]

c1nnc(NCNc2nncs2)s1
inactive: Potency [1] > 11.4 µM | activity change, negative = inhibition [2] 12.8% | activity change, negative = inhibition [3] 7.13% | activity, negative = inhibition [4] -7.18% | Potency [5] > 46 µM | Potency [6] > 9.22 µM | Potency [7] | Potency [8]

CC1(C)CCC(=O)N[C@H]1CC(=O)C[C@H]1NC(=O)CCC1(C)C
inactive: Potency [1] > 11.4 µM | activity change, negative = inhibition [2] -7.26% | activity change, negative = inhibition [3] 13% | activity, negative = inhibition [4] 3.06% | Potency [5] > 46 µM | Potency [6] > 9.22 µM | Potency [7] | Potency [8]

CC(C)CN(CC#N)CC(C)C
inactive: Potency [1] > 11.4 µM | activity change, negative = inhibition [2] 6.22% | activity change, negative = inhibition [3] 12.7% | activity, negative = inhibition [4] 5.79% | Potency [5] > 46 µM | Potency [6] > 9.22 µM | Potency [7] | Potency [8]

COc1cc(C(=O)O)c([N+](=O)[O-])c(OC)c1OC
inactive: Potency [1] > 11.4 µM | activity change, negative = inhibition [2] 4.41% | activity change, negative = inhibition [3] 3.25% | activity, negative = inhibition [4] 0.596% | Potency [5] > 46 µM | Potency [6] > 9.22 µM | Potency [7] | Potency [8]

COc1cc2c(cc1O)[C@@H](c1cc(O)c(O)c(OC)c1)[C@@](O)(C(=O)O)[C@@H](CO)[C@@H]2O
inactive: Potency [1] > 11.4 µM | activity change, negative = inhibition [2] 0.0448% | activity change, negative = inhibition [3] -5.96% | activity, negative = inhibition [4] 4.61% | Potency [5] > 46 µM | Potency [6] > 9.22 µM | Potency [7] | Potency [8]

O=C(O)C(Cl)(c1ccccc1)c1ccccc1
inactive: Potency [1] > 11.4 µM | activity change, negative = inhibition [2] 1.69% | activity change, negative = inhibition [3] 6.6% | activity, negative = inhibition [4] -5.62% | Potency [5] > 46 µM | Potency [6] > 9.22 µM | Potency [7] | Potency [8]

NCCNC[C@H](O)CO
inactive: Potency [1] > 11.4 µM | activity change, negative = inhibition [2] -9.92% | activity change, negative = inhibition [3] 7.58% | activity, negative = inhibition [4] 3.6% | Potency [5] > 46 µM | Potency [6] > 9.22 µM | Potency [7] | Potency [8]

Cc1ccc2nc(-c3ccc(NC(=O)c4ccc(N)cc4)c(S(=O)(=O)O)c3)sc2c1
inactive: Potency [1] > 11.4 µM | activity change, negative = inhibition [2] -3.73% | activity change, negative = inhibition [3] 12.1% | activity, negative = inhibition [4] -11.4% | Potency [5] > 46 µM | Potency [6] > 9.22 µM | Potency [7] | Potency [8]

CC(=O)[C@@]1(N=Nc2ccc(S(N)(=O)=O)cc2)CCOC1=O
inactive: Potency [1] > 11.4 µM | activity change, negative = inhibition [2] -8.54% | activity change, negative = inhibition [3] 5.28% | activity, negative = inhibition [4] 6.55% | Potency [5] > 46 µM | Potency [6] > 9.22 µM | Potency [7] | Potency [8]

C[C@H](CCC(=O)O)[C@H]1CC[C@@H]2[C@@H]3CC[C@H]4C[C@@H](O)CC[C@@]4(C)[C@@H]3C[C@H](O)[C@@]21C
inactive: Potency [1] > 11.4 µM | activity change, negative = inhibition [2] 4.11% | activity change, negative = inhibition [3] 27.2% | activity, negative = inhibition [4] 2.1% | Potency [5] > 46 µM | Potency [6] > 9.22 µM | Potency [7] | Potency [8]

O=C(O)CNC(=O)[C@H]1NC(C(F)(F)F)(C(F)(F)F)OC1(C(F)(F)F)C(F)(F)F
inactive: Potency [1] > 11.4 µM | activity change, negative = inhibition [2] -4.91% | activity change, negative = inhibition [3] 10.9% | activity, negative = inhibition [4] -14.7% | Potency [5] > 46 µM | Potency [6] > 9.22 µM | Potency [7] | Potency [8]

O=C(O)CCCCn1cnc2c(=S)nc[nH]c21
inactive: Potency [1] > 11.4 µM | activity change, negative = inhibition [2] 8.11% | activity change, negative = inhibition [3] 5.86% | activity, negative = inhibition [4] 6.11% | Potency [5] > 46 µM | Potency [6] > 9.22 µM | Potency [7] | Potency [8]

O=C(Nc1c[nH]c(=O)[nH]c1=O)Oc1ccccc1
inactive: Potency [1] > 11.4 µM | activity change, negative = inhibition [2] 1.22% | activity change, negative = inhibition [3] 2.28% | activity, negative = inhibition [4] -1.82% | Potency [5] > 46 µM | Potency [6] > 9.22 µM | Potency [7] | Potency [8]

C[N+](C)([O-])Cc1cc(-c2ccccc2)ccc1O
inactive: Potency [1] > 11.4 µM | activity change, negative = inhibition [2] -2.32% | activity change, negative = inhibition [3] 1.32% | activity, negative = inhibition [4] -3.36% | Potency [5] > 46 µM | Potency [6] > 9.22 µM | Potency [7] | Potency [8]

CC(=O)Nc1ccc(-c2cc(C(=O)O)c3cc4ccccc4cc3n2)cc1
inactive: Potency [1] > 11.4 µM | activity change, negative = inhibition [2] 7.67% | activity change, negative = inhibition [3] 5.02% | activity, negative = inhibition [4] -2.25% | Potency [5] > 46 µM | Potency [6] > 9.22 µM | Potency [7] | Potency [8]

Cc1cc(=O)[nH]c2cc3oc4ccccc4c3cc12
inactive: Potency [1] > 11.4 µM | activity change, negative = inhibition [2] 6.73% | activity change, negative = inhibition [3] 8.67% | activity, negative = inhibition [4] -1.36% | Potency [5] > 46 µM | Potency [6] > 9.22 µM | Potency [7] | Potency [8]

NC1=N[C@H](c2ccc(Cl)cc2)N(c2ccc(S(=O)(=O)Nc3ncccn3)cc2)C(N)=N1
inactive: Potency [1] > 11.4 µM | activity change, negative = inhibition [2] -10.6% | activity change, negative = inhibition [3] -0.0424% | activity, negative = inhibition [4] -0.946% | Potency [5] > 46 µM | Potency [6] > 9.22 µM | Potency [7] | Potency [8]

CC(C)=C[C@H]1[C@@H](COC(=O)c2cc3c(cc2Cl)OCO3)C1(C)C
inactive: Potency [1] > 11.4 µM | activity change, negative = inhibition [2] 9.62% | activity change, negative = inhibition [3] 1.43% | activity, negative = inhibition [4] 13.6% | Potency [5] > 46 µM | Potency [6] > 9.22 µM | Potency [7] | Potency [8]

Clc1ccc(CSc2ncnc3c2ncn3[C@@H]2CCCCO2)cc1
inactive: Potency [1] > 11.4 µM | activity change, negative = inhibition [2] -8.23% | activity change, negative = inhibition [3] 12.9% | activity, negative = inhibition [4] -14.7% | Potency [5] > 46 µM | Potency [6] > 9.22 µM | Potency [7] | Potency [8]

CC(CO)(CO)Nc1ncnc2ccccc12
inactive: Potency [1] > 11.4 µM | activity change, negative = inhibition [2] 4.46% | activity change, negative = inhibition [3] 9.62% | activity, negative = inhibition [4] 12.4% | Potency [5] > 46 µM | Potency [6] > 9.22 µM | Potency [7] | Potency [8]

CC1(C)[C@@H](CC(=O)O)CCC[C@@H]1CC(=O)O
inactive: Potency [1] > 11.4 µM | activity change, negative = inhibition [2] 2.47% | activity change, negative = inhibition [3] 5.58% | activity, negative = inhibition [4] 1.3% | Potency [5] > 46 µM | Potency [6] > 9.22 µM | Potency [7] | Potency [8]

O=C(O)CSc1ccccc1C(=O)O
inactive: Potency [1] > 11.4 µM | activity change, negative = inhibition [2] 9.97% | activity change, negative = inhibition [3] -5.26% | activity, negative = inhibition [4] -2.73% | Potency [5] > 46 µM | Potency [6] > 9.22 µM | Potency [7] | Potency [8]

NC(=O)N[C@H](CC(=O)O)C(=O)O
inactive: Potency [1] > 11.4 µM | activity change, negative = inhibition [2] -2.2% | activity change, negative = inhibition [3] 0.469% | activity, negative = inhibition [4] -0.625% | Potency [5] > 46 µM | Potency [6] > 9.22 µM | Potency [7] | Potency [8]
